# Compound activity deposited in PubChem BioAssay by Sanford-Burnham Center for Chemical Genomics.
# Hits are enriched below; roughly 4% of the tested compounds scored in any of these assays.
# TROY NFkB inh: blocks TROY-dependent signaling in reporter cells; Q293 LMP1-TROYcd NF-kB luciferase reporter, 4 h; inhibition, % at 10 µM; 0.98% of 360,000 active; AID 1347056;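 active = compounds whose plate-normalised and pattern-corrected inhibition of the luciferase reporter signal at the single screening dose is 50% or more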
# KKLEB tox: CF airway cell cytotoxicity counter-screen; KKLEB CF airway cells viability, ATPlite luminescence, overnight; active compounds read low; cells stimulated with P. aeruginosa culture filtrate; activity change (cytotoxicity), % at 5 µM; 0.36% of 360,000 active; AID 602141;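 active = corrected activity change at or below -50% at 5 µM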
# TWEAK-Fn14 inh: blocks TWEAK-Fn14 interaction in a reporter cell assay; 2% of 360,000 active; TWEAK-stimulated Fn14 reporter cells, luciferase luminescence, 8 h; inhibition, % at 10 µM; AID 1159606; in the data active = inhibition above about 50%
# CF NFkB block: blocks PAF-induced NF-kB reporter in cystic fibrosis cells. KKLEB NF-kB-GFP reporter, GFP fluorescence overnight. inhibition, % at 5 µM. 0.86% of 360,000 active;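 active = at least 50% inhibition at 5 µM, scaled per plate between neutral and stimulator controls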;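 also: PAF is a Pseudomonas aeruginosa culture filtrate used as stimulus; plate controls were PAF-stimulated DMSO wells for no effect and unstimulated DMSO wells for full effect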
# HIF-2a inh: HIF-2a inhibition | 786-0 RCC cells HIF-2a reporter, luciferase luminescence, overnight | inhibition, % at 18.8 µM | 0.72% of 360,000 active | AID 624352;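 active = inhibition of the luminescence signal of 40% or more relative to plate controls, in a single-dose primary screen at 18.75 µM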
# Peg3 promoter: reduces Peg3 promoter-driven luciferase expression in HeLa. HeLa PEG-Prom luciferase reporter, luminescence, overnight. inhibition, % at 20 µM. 1.7% of 360,000 active. AID 588405;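 active = inhibition of at least 50% at 20 µM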
# Starred values were filed as active, the others as inactive; / = no result given; ! = a repeat was not active.
SMILES,TROY NFkB inh,KKLEB tox,TWEAK-Fn14 inh,CF NFkB block,HIF-2a inh,Peg3 promoter
CCCCNC(=O)C1(C)CCN1C(=O)c1ccc(C(F)(F)F)nc1C (configuration not stated),-4,5,-2,-6,11,5
CCOC(=O)COc1ccc2nsnc2c1,-4,9,-2,-3,16,-2
COc1ccc(NC(=O)c2cc(-c3ccc(C)o3)nc3ccccc23)c(OC)c1,-15,-7,-13,-14,-125,-12
CN(c1ccc(OCC(=O)Nc2nc3ccccc3s2)cc1)S(=O)(=O)c1ccccc1,51*,7,41,-8,-4,-7
CCCCCCCCOC(=O)c1c(CSC(=N)N)n(C)c2cc(Br)c(OC(C)=O)cc12,12,22,-43,16,0,98*
CC1=C(C(=O)OC(C)C)C(c2c(O)ccc3ccccc23)NC(=O)N1 (configuration not stated),-27,2,-10,-36,-13,1
CCN(CC)P(=O)(Nc1ccc(Br)cc1)c1c(C)nn(CCC#N)c1NC(=O)c1ccc(Cl)cc1 (configuration not stated),-9,-2,13,21,4,4
Cc1cccc(C)c1NC(=O)CCCSc1nc2ccccc2s1,2,5,-25,8,-54,-40
CN1CC[C@@H]2C(=O)N3CCc4ccc(-c5ccc6c(c5)OCO6)cc4[C@@H]3C[C@@H]21,-22,-6,18,-6,-111,-31
COc1cccc(C(=O)NCCS(=O)(=O)N2CCCC2)c1,-6,-2,-9,-2,1,5
CN(C)CCNc1ncnc2c1sc1nc(-c3ccccc3)c3c(c12)CCCC3,39,-5,2,8,-6,111*
O=C(COC(=O)C1CC(=O)N(c2ccc3c(c2)OCCO3)C1)Nc1ccc2c(c1)CCC2 (configuration not stated),10,-4,65*,-4,8,-3
Cc1cccc(C(=O)N[C@H](C(=O)Nc2ncc(C)s2)C(C)C)c1,-1,-34,24,42,-3,60*
CC(C)(C)OC(=O)N1CCCC(C(=O)Nc2cccc(C(=O)NCCc3ccccc3)c2)C1 (configuration not stated),-52,6,100*,-19,-206,-94
CC(C)CN(C(=O)COC(=O)c1cnc(Cl)c(Cl)c1)c1c(N)n(Cc2ccccc2)c(=O)[nH]c1=O,28,-10,15,28,12,85*
O=C(Nc1ccc(Oc2c(F)c(F)c(F)c(F)c2F)cc1)OC1CCN2Cc3ccccc3N=C12 (configuration not stated),61*,4,37,-19,22,109*
O=C(Nc1nc2ccccc2n1CCN1CCOCC1)c1cn(-c2ccccc2)nc1-c1ccccc1,13,-19,29,3,12,84*
COc1ccc(C2=Nn3c(nnc3-c3ccccc3F)SC2)cc1OC1CCCC1,41,-32,12,29,-194,-110
CC1CN(c2ncnc3c2cnn3-c2ccc(Cl)cc2)CC(C)O1 (configuration not stated),55*,-4,50,-13,-208,-238
C/C(=N\NC(=O)c1nnn(-c2nonc2N)c1CN(C)c1ccccc1)c1ccccn1,-2,0,-6,6,18,68*
O=C(Nc1nc2ccccc2c(=O)s1)c1ccc(F)cc1Cl,43,-9,41,21,-3,3
CCN(CC)CCNc1ccc(CO)c2oc3ccccc3c(=O)c12,-30,-6,-30,-37,40*,7
Cn1nc([N+](=O)[O-])nc1S(C)(=O)=O,18,6,54*,70*,-4,49
CCOc1ccc(OCc2cccc(C(=O)Nc3ccc(CN4CCCCC4)cc3)c2)cc1,-47,-18,-86,28,-9,50*
CCCCn1c(/C=N/Nc2nc3ccccc3[nH]2)nc2ccccc21,-53,-6,-96,2,-135,-29
SMILES,TROY NFkB inh,KKLEB tox,TWEAK-Fn14 inh,CF NFkB block,HIF-2a inh,Peg3 promoter
COc1ccc(-c2csc(N3C(=O)CNC3=S)n2)cc1,21,-4,61*,-7,-120,-198
Cc1ccccc1NCC(=O)N/N=C/c1ccc([N+](=O)[O-])cc1,-2,5,-10,-41,7,14
O=C(/C=C/c1cccc(F)c1)c1ccc(N2CCOCC2)cc1,-3,-24,28,-6,-198,-156
Cc1ccc(NC(=O)CSc2ncnc3ccccc23)cc1S(=O)(=O)N1CCCCC1,35,1,72*,41,21,12
COc1cc(CCCN2CCNC[C@H]2Cc2ccc(O)cc2)cc(OC)c1OC,-21,-3,-1,4,-3,4
CCCc1nc2c(=O)n(C)c(=O)[nH]c2n1C,29,6,22,-6,18,22
CCN1CCN(Cc2ccc(NC(=O)c3cc(NC(=O)c4cc(-c5ccc(OC)cc5)n[nH]4)cc(OC)c3)cc2C(F)(F)F)CC1,-15,-10,-97,14,-32,32
Cc1cn([C@H]2C[C@H](O)[C@@H](CNCc3ccc(Oc4cc(-n5cccn5)ncn4)cc3)O2)c(=O)[nH]c1=O,-23,9,6,-25,-6,-3
Cc1ccc2[nH]c(C)c(/C=N/Nc3nc4ccccc4s3)c2c1,39,-12,60*,-10,-69,-9
CCCc1cc(=O)oc2c(CN(CC)CC)c(O)c(Cl)cc12,7,-4,-14,6,5,3
CSc1ccc(/C=N/NC(=O)c2ccc(-n3cnnn3)cc2)cc1,35,-6,55*,17,3,7
Clc1ccc(Cc2noc(CN3CCN(c4ccccc4)CC3)n2)c(Cl)c1,-2,-2,-3,-19,12,54*
O=C(CCS(=O)(=O)c1ccc(F)cc1)Nc1nc(-c2ccccn2)cs1,3,3,12,10,6,8
C#CCOCCOCCOCCNc1nc(N2CCOCC2)nc(N2CCN(C(=O)CCCCCCCCCCNC(=O)[C@@H]([C@H](C)CC)n3cc(CCCCCN)nn3)CC2)n1,-2,8,-39,1,-2,53*
c1ccc(OCCCn2nnc(-c3cccnc3)n2)cc1,-4,-4,5,-4,-18,-9
C#CCOCCOCCOCCNc1nc(N2CCN(C(=O)CCCCCCCCCCNC(=O)[C@H]([C@@H](C)CC)n3cc(CCCCCN)nn3)CC2)nc(N2CCN(C(=O)CCCCCCCCCCNC(=O)[C@H]([C@@H](C)CC)n3cc(CCCCN=C(N)N)nn3)CC2)n1,39,13,42,-46,-4,71*
CC1CC(C)(C)Nc2ccc(N=O)cc21 (configuration not stated),35,-20,80*,71*,12,84*
CC1=C(C#N)c2nc(N)c(C#N)c(C)c2/C1=C\c1ccc(-c2ccccc2C(=O)O)o1,25,13,70*,13,6,13
Cc1nc2c(C(=O)NCCC(C)C)c[nH]n2c(=O)c1Cc1ccccc1F,69*,-28,16,3,-13,42
Cc1ccc(/C=C/C(=O)Nc2cc(S(=O)(=O)N3CCOCC3)ccc2N2CCOCC2)cc1,5,-3,9,-8,-5,11
